uPA surface inh = qHTS for Inhibitors of Cell Surface uPA Generation; cell surface uPA generation assay, qHTS; Potency, µM (highest dose often 38.3 µM), most hits filed as inhibitors; actives 0.31% (n = 330,000); active = well fitted inhibition curve with a large enough effect; inconclusive = small, poorly fitted or top-dose-only effect; inactive = no such curve, though single readings can be large or run the other way; tested in mouse RAW 264.7 cells; also: nearly all actives have a fitted effect of over 55% in size
miR-21 act = qHTS Assay for Modulators of miRNAs and/orActivators of miR-21; AID 2288, 2010; 340,000 tested, under 10 active; Potency, µM (doses to about 38.3 µM), actives largely listed as activators; HeLa miR-21 FLuc reporter, luciferase, 48 h;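 also: miR-21 action dims this reporter so a rising signal means less miR-21 action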
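Compounds were titrated across several concentrations (up to approximately 40 uM) and incubated 48 hours with HeLa miR-21-FLuc reporter cells (miR-21 target sequence downstream of FLuc, endogenous miR-21). Readout was firefly luciferase luminescence after lytic detection reagent.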
TDP1 inh = qHTS Assay for Inhibitors of Tyrosyl-DNA Phosphodiesterase (TDP1); Tyrosyl-DNA phosphodiesterase 1 (Homo sapiens), Q9NUW8; actives 0.28% (n = 350,000); Potency, µM (top dose mostly 130 µM), usual class: inhibitors; recombinant TDP1, AlphaScreen DNA substrate cleavage; also: nearly all actives have a fitted effect of over 40% in size
Target sequence (Q9NUW8 whole entry, looked up): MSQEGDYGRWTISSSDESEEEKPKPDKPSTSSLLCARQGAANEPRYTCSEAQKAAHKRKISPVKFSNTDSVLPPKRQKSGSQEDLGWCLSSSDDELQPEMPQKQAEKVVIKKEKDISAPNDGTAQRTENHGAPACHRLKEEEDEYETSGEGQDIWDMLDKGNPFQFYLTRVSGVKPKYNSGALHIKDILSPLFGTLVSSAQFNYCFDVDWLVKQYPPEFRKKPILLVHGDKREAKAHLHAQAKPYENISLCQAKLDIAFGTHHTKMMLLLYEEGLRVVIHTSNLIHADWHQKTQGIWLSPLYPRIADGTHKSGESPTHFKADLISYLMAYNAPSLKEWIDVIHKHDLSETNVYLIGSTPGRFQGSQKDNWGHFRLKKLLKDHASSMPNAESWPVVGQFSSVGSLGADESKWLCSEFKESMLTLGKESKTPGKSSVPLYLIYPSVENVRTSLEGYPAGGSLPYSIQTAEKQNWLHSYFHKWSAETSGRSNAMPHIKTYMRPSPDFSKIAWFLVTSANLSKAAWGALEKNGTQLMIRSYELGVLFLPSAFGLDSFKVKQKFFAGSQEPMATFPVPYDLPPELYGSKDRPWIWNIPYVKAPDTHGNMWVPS
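Steps: enzyme plus compound, 15 min RT; add biotin/phosphotyrosine-FITC oligonucleotide (15 nM final), react 5 min; add donor/acceptor beads (10 ug/ml final), 10 min; read AlphaScreen. Tdp1 at 1 nM final.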
TDP1 cell noCPT = qHTS for Inhibitors of human tyrosyl-DNA phosphodiesterase 1 (TDP1): qHTS in cells in absence of CPT | Potency, µM (highest dose often 46.2 µM), most hits filed as inhibitors | AID 686978, 2013 | actives 15% (n = 420,000) | DT40 Tdp1-/- hTDP1 cells, no CPT, ATP luminescence, 48 h; also: nearly all actives have a fitted effect of over 55% in size
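Camptothecin absent (DMSO only). Human TDP1-complemented DT40 knockout cells, 400 cells/well, 37 °C for minimum 48 hr; ATP measured via CellTiter-Glo, 30 min dark incubation, luminescence.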
TDP1 cell CPT = qHTS for Inhibitors of human tyrosyl-DNA phosphodiesterase 1 (TDP1): qHTS in cells in presence of CPT; Potency, µM (top dose mostly 46.2 µM), usual class: inhibitors; actives 12% (n = 420,000); chicken DT40 Tdp1-/-;hTDP1 cells + 20 nM CPT, ATP luminescence, 48 h; also: nearly all actives have a fitted effect of over 55% in size
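Chicken DT40 Tdp1-/- cells complemented with human TDP1, 400 cells/well, exposed to compounds plus 20 nM camptothecin for at least 48 h at 37 C; viability read as ATP content by CellTiter-Glo luminescence.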
Hits are given with their value; i = inactive; ? = inconclusive; nt = no result shown; ! = not confirmed by another sample; [ ] = remark or other dose. In the library only some 16% were active in any assay of this set; here they are far more common. Unless noted, calls follow the shape of the dose curve; as a rule, active = well fitted curve in the direction sought with a large enough effect; inconclusive = small, poorly fitted or top-dose-only effect, or another doubt; inactive = no such curve, though single readings can be large; an effect the other way counts as inactive or inconclusive.

SMILES	uPA surface inh	miR-21 act	TDP1 inh	TDP1 cell noCPT	TDP1 cell CPT
CC(=O)Nc1cccc(N2CCCC2=O)c1	nt	i	i	i	i
COc1ccccc1-c1nc(SCC(=O)c2ccccc2)n[nH]1	nt	i	i	16µM	?
COc1cccc(CNC(=O)c2ccc(-c3nc(CS(=O)(=O)c4ccccc4)c(C)o3)cc2)c1	nt	i	i	23.1µM	?
O=C(Cn1ncc2c1-c1ccccc1OC2)N1CCN(c2ccccc2)CC1	nt	i	i	16µM	i
C[C@@H]1C[C@H](Nc2ccccc2)c2ccccc2N1C(=O)c1cccnc1	i	?	i	4.6µM	7.3µM
Cc1ccc(NC(=S)NNC(=O)C2CC2c2ccc(C)cc2)cc1 (configuration not stated)	i	i	i	i	i
C[C@H](NC(=O)c1nc[nH]c1C(=O)N1CCN(C(=O)OC(C)(C)C)CC1)c1ccccc1	i	nt	i	i	i
COc1ccc(N2CCN(C(=O)c3ccc(OCc4c(C)noc4C)c(OC)c3)CC2)cc1	i	i	i	i	?
COc1ccc(S(=O)(=O)NC2CC(=O)N(c3ccc(C)c(C)c3)C2)cc1 (configuration not stated)	i	nt	nt	16µM	?
CC1CCC(C(C)C)C2=C1C(C#N)(C#N)C(C#N)(C#N)C(c1ccccc1)N2 (configuration not stated)	i	i	i	18µM	?
CCc1ccc(-c2cc(C)no2)cc1S(=O)(=O)N1CCN(c2ccccc2F)CC1	i	i	i	i	?
O=C(c1ccco1)N1C(=O)c2cccc3cccc1c23	i	i	nt	18.4µM	11.6µM
O=S(=O)(c1ccccc1)N1N=C(c2cccs2)CC1c1ccc(F)cc1 (configuration not stated)	i	i	i	?	?
O=C(OC1CCOC1=O)c1cc(S(=O)(=O)N2CCOCC2)c(Cl)cc1Cl (configuration not stated)	i	nt	i	i	i
Fc1ccc(NCc2nnc(SCc3nnc(-c4ccccc4)o3)n2Cc2ccccc2)cc1	i	i	i	?	?
O=C(O)C1Cc2ccccc2CN1C(=O)COc1ccc(Br)cc1 (configuration not stated)	i	i	22.4µM	i	i
O=[N+]([O-])c1cc(C(F)(F)F)ccc1Sc1nccn1Cc1ccccc1	i	i	i	i	i
Cc1nc(SCC(=O)Nc2nc3ccccc3s2)c(C#N)c(C)c1C	?	?	i	?	?
COc1ccc(-c2cc(C(=O)Nc3c(C)nn(Cc4ccccc4Cl)c3C)no2)cc1OC	nt	i	i	?	?
O=S(=O)(c1ccc(NC(=S)NC23CC4CC(CC(C4)C2)C3)cc1)N1CCCCC1	nt	nt	nt	20.6µM	?
COc1ccc(/C=N/NC(=S)NCCc2ccccc2)cc1	i	i	nt	25.9µM	18.4µM
Cc1cccc(N2CCN(C(=O)Cn3ncc4c3-c3cc(C)ccc3OC4)CC2C)c1 (configuration not stated)	nt	i	i	23µM	23µM
O=[N+]([O-])c1ccc(Sc2nccn2Cc2ccccc2)c([N+](=O)[O-])c1	i	i	i	5.8µM	6.5µM
COc1ccc(NS(=O)(=O)c2ccc(Cl)c(NC(=O)c3cccnc3Cl)c2)cc1	i	i	i	16.4µM	?
CC(C)Oc1ccc(CNC(=O)CCC(=O)N2CC(C)Sc3ccccc32)cc1 (configuration not stated)	i	i	nt	?	16µM
SMILES	uPA surface inh	miR-21 act	TDP1 inh	TDP1 cell noCPT	TDP1 cell CPT
CCOc1ccc(-c2nonc2NC(=O)COc2c(C)cc(C)cc2C)cc1OCC	nt	i	i	i	?
Cc1nc(-c2ccc(Cl)cc2)sc1CCNC(=O)c1ccc(C(F)(F)F)cc1	nt	i	i	12µM	8.2µM
O=c1onc(-c2ccc(Cl)cc2Cl)n1-c1cccnc1	i	i	i	i	i
Cc1ccc2[nH]cc(C(c3ccccc3)c3ccc(Cl)s3)c2c1 (configuration not stated)	nt	?	i	15µM	?
Cc1ccc(C(=O)NC(=S)NCc2cccnc2)cc1C	i	i	i	i	i
CN(C)S(=O)(=O)c1ccc(C(=O)NCCC(=O)N2CCCC2)cc1	nt	i	nt	i	i
COc1ccccc1CNc1nc(-c2ccco2)nn1S(=O)(=O)c1ccc(C)cc1	nt	i	i	?	?
COc1cc(C2C(C(=O)c3ccc(C)o3)=C(O)C(=O)N2c2cc(C)on2)ccc1OCc1ccccc1 (configuration not stated)	i	i	i	29µM	?
COCCNC(=O)CSc1cn(CC(=O)N2CCCCCC2)c2ccccc12	nt	i	i	0.52µM	?
O=S(=O)(c1ccc(F)cc1)N1CCN(c2nc(-c3cccs3)nc3ccccc23)CC1	nt	nt	i	?	?
CCOCCCNC(=S)N(CCO)Cc1cc2cc3c(cc2[nH]c1=O)OCCO3	?	i	nt	i	i
CC1c2cc3c(cc2CCN1C(=O)c1cccc(F)c1)OCCCO3 (configuration not stated)	i	i	i	?	20.6µM
O=C(CN1C(=O)CSCC1=O)NCc1ccc(F)cc1	i	i	i	i	i
COc1ccc(C(=O)NC(C(=O)OCC(=O)Nc2sccc2C(N)=O)C(C)C)cc1 (configuration not stated)	i	nt	i	23µM	?
COc1ccc(C(=O)NC(=S)N2CCN(c3ccccc3O)CC2)cc1	i	nt	i	?	?
C=C(C)COc1ccc(-c2nc(N)ncc2-c2ccc(OC)c(OC)c2)c(O)c1	i	i	nt	?	?
CN(C)CC(C)(O)c1ccc2c(c1)CN(Cc1cn(C)c3ccccc13)CCO2 (configuration not stated)	nt	nt	nt	21µM	i[9.04 µM]
CC(=O)N(c1nc(CCl)cs1)c1c(C)cc(C)cc1C	i	i	i	i	i
Cc1ccccc1NC(=O)NC1(C(=O)N2CCC(O)CC2)CCCCC1	i	i	i[0.0935 µM]	i	i
CC(=O)Nc1ccc(Nc2ncnc3c2cnn3C)cc1	nt	i	i	?	16.4µM
O=C(CSc1nc(Cc2ccccc2)nc2ccccc12)c1ccc2c(c1)OCCO2	i	i	i	23µM	16µM

From PubChem
